Experimental data: the supplement of paper PMC11417369
± gives the standard deviation of the averaged measurements. The full ranking holds about 25,000 sequences; the median of “ln(normalized median fluorescence intensity)” is about 8.6, and the highest 2% start at about 10. The entries come from a sample that favours the highest values as a whole.

What follows are sequences tested on PfAP2-EXP AP2 domain (GST-tagged) (assay: gcPBM binding intensity (ln(normalized median fluorescence intensity)); higher = stronger DNA binding).
Procedure, shortened: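 GST-tagged P. falciparum DNA-binding domains, expressed in E. coli (about 25 μg on average), were applied for 1 h to an Agilent 4 × 180k array of primer-extended double-stranded 36-bp intergenic genomic probes plus negative controls. The binding buffer was 1× PBS with 1% milk, 0.2 mg/ml BSA, 0.5% salmon testes DNA and 0.03% Triton X-100. Bound protein was detected with Alexa488 anti-GST antibody and scanned at 488 nm. Binding intensity is the highest Masliner-normalised natural-log median intensity across replicate spots of either probe orientation.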

| Sequence | gcPBM binding intensity (ln) |
| --- | --- |
| TAATTTTAAATATCTTCACACATTATATTTTTATAT [CACACA_site5411] | 8.34 ± 0.42 |
| TACATATATGATAAAAGTACATATAAATATACATAA [XGTACX_site3804] | 8.45 ± 0.33 |
| TGTGCACGCATATACACACACAAATACAATGATAAA [CACACA_site6656] | 8.65 ± 0.36 |
| AGTGTGCTCAGCTTAGCACAAATTGGAATACCATGT [CACACA_negctrl_site367] | 8.63 ± 0.4 |
| AACATATTTATATACACACACATATTTATATGAAAT [CACACA_site6268] | 8.39 ± 0.33 |
| TATATTCTTTTAAACAGTACACACACACATATATAT [XGTACX_site1701] | 8.96 ± 0.44 |
| AAAAAAAAAAAAATTGCATGTAAATGAAATAATAAA [TGCATGCA_site116] | 8.89 ± 0.2 |
| ATAAAATAAAATTGGTGTACTTTTGATAAAATAAAA [XGTACX_site4264] | 8.24 ± 0.28 |
| AAATATATTATAAATTGTACGTTTATATATATTATT [XGTACX_site5110] | 8.29 ± 0.37 |
| TTAATATTAATTATATGTACATATAATATATATATA [XGTACX_site1757] | 9.18 ± 0.13 |
| TATATATATATGTGCACACATAATAAAAAAAAAAAT [CACACA_site3831] | 9.9 ± 0.11 |
| TATAAATTTAAAATGACACACACTAAAATTATTTAA [CACACA_site1239] | 8.36 ± 0.42 |
| AATAAAATACAAAAATGTACAAATATAATATACATA [XGTACX_site279] | 8.34 ± 0.28 |
| ATGAATATATATATTTGTACATATGTATATATATAT [XGTACX_site7527] | 9.71 ± 0.15 |
| AGGATATGCAGACACACACACATATAGATTTATATA [CACACA_site7100] | 8.41 ± 0.48 |
| CCCGTAAATTATGAGTGTACGTTATTTTTTAAAATG [XGTACX_site3946] | 8.81 ± 0.49 |
| TAAAAAAAAAAAATGTGTACATATTATATATATCTT [XGTACX_site2615] | 8.22 ± 0.3 |
| TATAAAAGGAAACACACACACATATATATATATATA [CACACA_site939] | 10.2 ± 0.4 |
| CACAGACACGGACACACACACATATATATATATATA [CACACA_site5248] | 10.2 ± 0.26 |
| TATATATATAGACACACACACACATATATATATATA [CACACA_site9366] | 10.1 ± 0.42 |
| TGGTATTAAGGAGAGGGTACAAAAAAAAAAAAAAAA [XGTACX_site1668] | 8.28 ± 0.49 |
| AATAAAAAATATAACACAAATATGTATATATATATA [TGCATGCA_negctrl_site245] | 9.81 ± 0.34 |

| Sequence | gcPBM binding intensity (ln) |
| --- | --- |
| ACCGGTGGAACGTTTTGTACATATATAATAATATAT [XGTACX_site2143] | 8.62 ± 0.5 |
| CCTTTTTTGTTTTATGCACACCATATAACCAAGGCT [CACACA_site7893] | 8.98 ± 0.18 |
| AGGTGCAAAAATAAAACATGCAAAAATAAAAATGAA [TGCATGCA_site502] | 9.15 ± 0.44 |
| GAATAAAGGAGAGGCACACATATATATATATATATA [CACACA_site2452] | 10.2 ± 0.25 |
| TATATATATAAACACACACACACATATATATATATT [CACACA_site8814] | 9.02 ± 0.23 |
| TTTTTTTTTTGATGCACACACCTGAACGAGTTAATA [CACACA_site4329] | 8.83 ± 0.37 |
| AAAAAATGTTAAAAAAGTACTTTCTTTATTTAATAA [XGTACX_site2908] | 8.07 ± 0.4 |
| ACATATTAATTATAAAGTACATATATATATATATAT [XGTACX_site4540] | 10.3 ± 0.18 |
| ATTTTAGGAAAAAAAAGTACATATAATTTTTTATAT [XGTACX_site6954] | 8.19 ± 0.31 |
| AGACGAAAATAATAAAGTACTAAAAAAAAAAAAAAA [XGTACX_site927] | 8.14 ± 0.51 |
| TATACACATATTTTTACACACATATTTTTTCATATA [CACACA_site7244] | 8.7 ± 0.38 |
| CATATACACGAACACACACACATATATATATATATA [CACACA_site4437] | 10.3 ± 0.39 |
| TATACTTTATATATTTTGTATATATATTTTTTTTAT [TGCATGCA_negctrl_site530] | 8.43 ± 0.31 |
| ATATTCATATATACTTCACACACATTTTATCATTCA [CACACA_site8784] | 8.71 ± 0.39 |
| AGTATATTAATATAATGTACAAACGTTTATTTTGTA [XGTACX_site5980] | 8.59 ± 0.42 |
| AAATTAATATAAATATGTACATAAATAATAAAATAT [XGTACX_site6131] | 8.71 ± 0.5 |
| AGGATATATAAGTATACACACATATTTATATTTATA [CACACA_site6239] | 8.23 ± 0.42 |
| CATATATATATATATTGTACAAGATTGTTTTTTTAT [XGTACX_site3913] | 8.76 ± 0.35 |
| TTGTTTAACTTGTTAAATATAATGTATCTGTGGATA [GTGCAC_negctrl_site108] | 8.12 ± 0.4 |
| TATAATTGTCTTCACACACACATATATATATATATA [CACACA_site2743] | 10.2 ± 0.29 |
| GGTTAGACGAAATATACATGCAATGGAAAATAAGTT [TGCATGCA_site23] | 9.42 ± 0.24 |
| ATTCGTCACATTTTTTGATATATATATATATATATA [CACACA_negctrl_site1785] | 10.4 ± 0.4 |

| Sequence | gcPBM binding intensity (ln) |
| --- | --- |
| TTATATTTTTACAAGAGTACATATATATATATATAT [XGTACX_site5383] | 10.2 ± 0.31 |
| TTAACAAAATATAGCACACATAAATATATATTTATG [CACACA_site351] | 8.66 ± 0.33 |
| TATGTATATATATATATATATATATATATATATATA [TGCATGCA_negctrl_site491] | 10.1 ± 0.66 |
| AACTGATTATTTTTTTGTACATATATAATAATATAT [XGTACX_site5953] | 8.61 ± 0.33 |
| TTGTTCATCTTTTTTTTTTTTTTTTTTTTTTAAATC [CACACA_negctrl_site191] | 8.18 ± 0.62 |
| TTTTTTTTATTTTGTTGTACGCTTATTTGTATATAT [XGTACX_site7325] | 8.95 ± 0.45 |
| AAAAAAAAATGAAAAGAAAAAAAAAGAAAAAAGGGA [CACACA_negctrl_site287] | 8.61 ± 0.67 |
| TAATTAAAATCATATACACACCCATATATATATATA [CACACA_site8524] | 10 ± 0.25 |
| ATAAAAAAATAAATTAGTACATATATATATATATAT [XGTACX_site6971] | 10.1 ± 0.35 |
| TATATATATATATATATAATACGAATTTGTAGTACA [TGCATGCA_negctrl_site224] | 10.2 ± 0.16 |
| CAAGAAAATTGACACACACACATATTTATATTTATA [CACACA_site7766] | 8.36 ± 0.48 |
| TATATATATATATATACACACTTGTGCAGAATATTA [CACACA_site5257] | 10 ± 0.55 |
| ATATATATATATATATGTACATATATACATATATGT [XGTACX_site1521] | 10 ± 0.49 |
| TTGTTCTTTCAAATTATACACACCAAAAAAAAAAAA [CACACA_site3070] | 8.53 ± 0.4 |
| AACATAACAAAAAAAAAAAAAAATATATATATATAT [TGCATGCA_negctrl_site370] | 10.2 ± 0.41 |
| CAATTAAAAAATAATACATGCATATAAATAGATATT [TGCATGCA_site427] | 8.71 ± 0.38 |
| TATAAATAAAAACACACACACACATATATATATATA [CACACA_site2268] | 9.99 ± 0.39 |
| TTTTGTTGCTCTTTTTTTTTTTTTTTTAACTGTATG [CACACA_negctrl_site1072] | 8.57 ± 0.43 |
| TTGTGTTATCACACGAAGGGGATAAGACATAAATGT [TGCATGCA_negctrl_site368] | 8.49 ± 0.49 |
| ATATATATATATATATGTACACATTAATGTTTTTTT [XGTACX_site167] | 10.4 ± 0.24 |
| TAAACAGACATATAAACACACATATAAACAGACATA [CACACA_site7214] | 8.69 ± 0.56 |
| AAAAAAAAAAAAAAAAAAAAAAAAAAAATTCTATAT [GTGCAC_negctrl_site468] | 9.28 |
